According to ChEMBL document CHEMBL1961873, “Compounds: GSK PKIS; Assays: Nanosyn kinase panel” (2012):

How the values were obtained:
[1] = target: Tyrosine-protein kinase Fyn (Homo sapiens) (UniProt P06241); details: at 1 µM
[2] = target: Tyrosine-protein kinase HCK (Homo sapiens) (UniProt P08631); details: at 0.1 µM
[3] = target: Tyrosine-protein kinase HCK (Homo sapiens) (UniProt P08631); details: at 1 µM
[4] = target: Insulin-like growth factor 1 receptor (Homo sapiens) (UniProt P08069); details: at 0.1 µM
[5] = target: Insulin-like growth factor 1 receptor (Homo sapiens) (UniProt P08069); details: at 1 µM
[6] = target: Insulin receptor (Homo sapiens) (UniProt P06213); details: at 0.1 µM
Chain of Insulin receptor (Homo sapiens) (P06213 28-758 limits assumed): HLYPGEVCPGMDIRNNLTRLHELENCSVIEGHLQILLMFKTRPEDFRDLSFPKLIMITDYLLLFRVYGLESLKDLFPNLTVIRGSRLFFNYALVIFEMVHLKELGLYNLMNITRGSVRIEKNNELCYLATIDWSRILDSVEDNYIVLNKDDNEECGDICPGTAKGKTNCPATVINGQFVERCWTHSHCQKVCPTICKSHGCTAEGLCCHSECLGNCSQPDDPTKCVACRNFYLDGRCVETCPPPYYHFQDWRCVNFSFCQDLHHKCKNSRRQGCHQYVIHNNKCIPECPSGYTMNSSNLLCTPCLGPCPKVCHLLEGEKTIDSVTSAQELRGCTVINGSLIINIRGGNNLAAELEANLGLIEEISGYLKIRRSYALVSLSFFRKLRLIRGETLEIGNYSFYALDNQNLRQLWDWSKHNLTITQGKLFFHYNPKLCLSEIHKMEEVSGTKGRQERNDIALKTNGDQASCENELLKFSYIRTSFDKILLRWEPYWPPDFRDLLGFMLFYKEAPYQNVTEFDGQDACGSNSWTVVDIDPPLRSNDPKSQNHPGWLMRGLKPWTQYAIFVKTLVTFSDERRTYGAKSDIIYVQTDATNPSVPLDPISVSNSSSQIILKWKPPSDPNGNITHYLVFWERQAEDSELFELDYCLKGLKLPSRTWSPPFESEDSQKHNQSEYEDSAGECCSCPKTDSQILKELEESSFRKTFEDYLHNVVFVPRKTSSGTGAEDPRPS
Chain of Insulin receptor (Homo sapiens) (P06213 763-1382 limits assumed): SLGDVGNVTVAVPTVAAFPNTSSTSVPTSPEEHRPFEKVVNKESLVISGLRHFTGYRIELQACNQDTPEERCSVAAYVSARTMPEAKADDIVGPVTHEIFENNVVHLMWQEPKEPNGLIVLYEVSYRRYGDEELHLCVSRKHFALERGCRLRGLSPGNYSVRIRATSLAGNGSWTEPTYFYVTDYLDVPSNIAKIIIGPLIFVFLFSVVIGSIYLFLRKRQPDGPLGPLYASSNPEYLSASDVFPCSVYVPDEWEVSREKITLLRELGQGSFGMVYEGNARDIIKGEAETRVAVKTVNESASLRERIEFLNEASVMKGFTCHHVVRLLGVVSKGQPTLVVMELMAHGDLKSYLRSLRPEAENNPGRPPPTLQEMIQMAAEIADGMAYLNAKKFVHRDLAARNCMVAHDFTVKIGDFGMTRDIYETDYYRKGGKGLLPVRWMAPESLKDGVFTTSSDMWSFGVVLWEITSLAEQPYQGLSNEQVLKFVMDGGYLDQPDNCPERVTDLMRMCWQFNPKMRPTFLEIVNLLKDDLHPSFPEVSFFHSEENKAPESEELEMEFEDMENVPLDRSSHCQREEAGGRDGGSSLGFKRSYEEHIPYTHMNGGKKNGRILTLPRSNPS

[7] = target: Insulin receptor (Homo sapiens) (UniProt P06213); details: at 1 µM
[8] = target: Insulin receptor-related protein (Homo sapiens) (UniProt P14616); details: at 0.1 µM
[9] = target: Insulin receptor-related protein (Homo sapiens) (UniProt P14616); details: at 1 µM
[10] = target: T1, Tyrosine-protein kinase ITK/TSK (Homo sapiens) (UniProt Q08881); details: at 0.1 µM
T1 sequence (whole entry): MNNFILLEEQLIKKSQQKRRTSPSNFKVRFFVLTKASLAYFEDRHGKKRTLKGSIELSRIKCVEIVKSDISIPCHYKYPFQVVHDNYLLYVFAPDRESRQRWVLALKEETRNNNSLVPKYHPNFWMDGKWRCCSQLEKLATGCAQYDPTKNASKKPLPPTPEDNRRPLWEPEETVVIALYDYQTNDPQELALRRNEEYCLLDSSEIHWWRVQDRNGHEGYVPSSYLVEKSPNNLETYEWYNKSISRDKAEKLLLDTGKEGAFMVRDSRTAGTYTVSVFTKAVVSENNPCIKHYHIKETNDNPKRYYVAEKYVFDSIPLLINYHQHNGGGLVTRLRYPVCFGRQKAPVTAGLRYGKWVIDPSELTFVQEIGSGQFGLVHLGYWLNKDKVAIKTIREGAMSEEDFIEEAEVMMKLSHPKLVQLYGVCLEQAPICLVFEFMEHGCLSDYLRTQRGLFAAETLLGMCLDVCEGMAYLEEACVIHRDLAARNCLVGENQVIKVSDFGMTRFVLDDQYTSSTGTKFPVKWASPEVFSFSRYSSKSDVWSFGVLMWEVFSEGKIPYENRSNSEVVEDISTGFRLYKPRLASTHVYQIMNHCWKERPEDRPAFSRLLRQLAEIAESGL

[11] = target: T1, Tyrosine-protein kinase ITK/TSK (Homo sapiens); details: at 1 µM
[12] = target: Tyrosine-protein kinase JAK1 (Homo sapiens) (UniProt P23458); details: at 0.1 µM
[13] = target: Tyrosine-protein kinase JAK1 (Homo sapiens) (UniProt P23458); details: at 1 µM
[14] = target: Tyrosine-protein kinase JAK2 (Homo sapiens) (UniProt O60674); details: at 0.1 µM
[15] = target: Tyrosine-protein kinase JAK2 (Homo sapiens) (UniProt O60674); details: at 1 µM
[16] = target: T2, Tyrosine-protein kinase JAK3 (Homo sapiens) (UniProt P52333); details: at 0.1 µM
T2 sequence (whole entry): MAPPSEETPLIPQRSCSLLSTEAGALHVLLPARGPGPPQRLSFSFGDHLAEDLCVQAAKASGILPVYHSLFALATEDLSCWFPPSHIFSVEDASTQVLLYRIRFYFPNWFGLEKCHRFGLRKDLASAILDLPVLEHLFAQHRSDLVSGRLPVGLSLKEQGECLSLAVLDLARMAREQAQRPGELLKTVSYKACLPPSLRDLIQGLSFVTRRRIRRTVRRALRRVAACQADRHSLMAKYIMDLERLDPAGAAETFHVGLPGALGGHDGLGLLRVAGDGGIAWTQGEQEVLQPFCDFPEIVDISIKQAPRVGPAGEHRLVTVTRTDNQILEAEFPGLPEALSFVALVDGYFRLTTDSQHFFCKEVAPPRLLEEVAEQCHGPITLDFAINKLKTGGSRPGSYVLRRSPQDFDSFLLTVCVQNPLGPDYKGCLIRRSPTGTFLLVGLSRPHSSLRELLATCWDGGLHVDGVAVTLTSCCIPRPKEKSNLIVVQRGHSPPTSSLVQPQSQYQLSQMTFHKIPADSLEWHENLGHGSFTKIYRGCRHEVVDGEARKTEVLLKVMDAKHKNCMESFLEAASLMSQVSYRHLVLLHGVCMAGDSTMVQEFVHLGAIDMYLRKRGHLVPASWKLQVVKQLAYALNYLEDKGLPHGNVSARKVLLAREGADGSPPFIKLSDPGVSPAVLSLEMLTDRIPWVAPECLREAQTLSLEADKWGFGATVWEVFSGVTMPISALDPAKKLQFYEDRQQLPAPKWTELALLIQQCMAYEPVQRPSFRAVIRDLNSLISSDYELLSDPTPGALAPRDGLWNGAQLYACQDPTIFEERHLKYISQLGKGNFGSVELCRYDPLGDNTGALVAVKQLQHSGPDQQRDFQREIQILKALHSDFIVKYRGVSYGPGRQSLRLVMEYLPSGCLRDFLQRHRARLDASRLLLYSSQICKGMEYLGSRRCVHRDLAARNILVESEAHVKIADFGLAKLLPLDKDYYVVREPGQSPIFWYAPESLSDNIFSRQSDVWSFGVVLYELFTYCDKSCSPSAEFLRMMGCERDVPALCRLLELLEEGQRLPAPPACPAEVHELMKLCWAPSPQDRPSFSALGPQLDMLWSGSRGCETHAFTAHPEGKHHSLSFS

[17] = target: T2, Tyrosine-protein kinase JAK3 (Homo sapiens); details: at 1 µM
[18] = target: Vascular endothelial growth factor receptor 2 (Homo sapiens) (UniProt P35968); details: at 0.1 µM
Chain of Vascular endothelial growth factor receptor 2 (Homo sapiens) (P35968 whole entry): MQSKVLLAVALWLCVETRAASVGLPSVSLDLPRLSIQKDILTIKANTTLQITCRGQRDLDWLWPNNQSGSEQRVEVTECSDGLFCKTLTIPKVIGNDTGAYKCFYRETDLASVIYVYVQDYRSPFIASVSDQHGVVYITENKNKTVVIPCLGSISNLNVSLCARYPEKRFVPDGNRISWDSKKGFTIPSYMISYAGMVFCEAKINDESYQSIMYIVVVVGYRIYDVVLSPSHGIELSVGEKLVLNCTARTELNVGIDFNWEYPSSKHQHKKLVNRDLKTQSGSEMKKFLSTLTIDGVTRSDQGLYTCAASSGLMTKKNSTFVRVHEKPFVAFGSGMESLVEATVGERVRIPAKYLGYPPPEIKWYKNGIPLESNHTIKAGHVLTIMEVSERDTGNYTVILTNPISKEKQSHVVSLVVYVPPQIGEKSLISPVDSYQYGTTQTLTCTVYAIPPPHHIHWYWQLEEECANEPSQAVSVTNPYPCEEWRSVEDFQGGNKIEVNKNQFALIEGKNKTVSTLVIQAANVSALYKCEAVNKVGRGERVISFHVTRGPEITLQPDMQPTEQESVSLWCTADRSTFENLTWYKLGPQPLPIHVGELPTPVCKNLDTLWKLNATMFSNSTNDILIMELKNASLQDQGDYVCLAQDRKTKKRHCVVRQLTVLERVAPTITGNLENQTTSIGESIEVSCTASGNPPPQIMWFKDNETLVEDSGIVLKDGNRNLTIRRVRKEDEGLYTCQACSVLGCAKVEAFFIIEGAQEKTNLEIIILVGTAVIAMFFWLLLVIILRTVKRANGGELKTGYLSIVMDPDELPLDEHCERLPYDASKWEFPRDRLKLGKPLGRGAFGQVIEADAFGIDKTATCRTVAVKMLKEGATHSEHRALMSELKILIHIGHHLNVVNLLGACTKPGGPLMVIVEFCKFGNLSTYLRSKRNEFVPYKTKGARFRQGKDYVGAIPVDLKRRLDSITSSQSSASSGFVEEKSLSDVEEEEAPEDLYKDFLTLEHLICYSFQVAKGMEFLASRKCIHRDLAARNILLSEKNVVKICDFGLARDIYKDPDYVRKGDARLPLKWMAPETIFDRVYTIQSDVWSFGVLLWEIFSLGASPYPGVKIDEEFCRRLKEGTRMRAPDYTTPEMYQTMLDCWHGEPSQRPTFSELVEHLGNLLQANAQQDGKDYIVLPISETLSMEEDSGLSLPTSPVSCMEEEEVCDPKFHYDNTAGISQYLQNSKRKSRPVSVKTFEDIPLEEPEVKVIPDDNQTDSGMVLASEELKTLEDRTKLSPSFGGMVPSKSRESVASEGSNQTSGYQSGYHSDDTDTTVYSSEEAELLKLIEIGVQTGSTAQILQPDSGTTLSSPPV

[19] = target: Vascular endothelial growth factor receptor 2 (Homo sapiens) (UniProt P35968); details: at 1 µM
[20] = target: Mast/stem cell growth factor receptor Kit (Homo sapiens) (UniProt P10721); details: at 0.1 µM;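 also: values are mean inhibition of KIT, from the GSK PKIS dataset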
Chain of Mast/stem cell growth factor receptor Kit (Homo sapiens) (P10721 whole entry): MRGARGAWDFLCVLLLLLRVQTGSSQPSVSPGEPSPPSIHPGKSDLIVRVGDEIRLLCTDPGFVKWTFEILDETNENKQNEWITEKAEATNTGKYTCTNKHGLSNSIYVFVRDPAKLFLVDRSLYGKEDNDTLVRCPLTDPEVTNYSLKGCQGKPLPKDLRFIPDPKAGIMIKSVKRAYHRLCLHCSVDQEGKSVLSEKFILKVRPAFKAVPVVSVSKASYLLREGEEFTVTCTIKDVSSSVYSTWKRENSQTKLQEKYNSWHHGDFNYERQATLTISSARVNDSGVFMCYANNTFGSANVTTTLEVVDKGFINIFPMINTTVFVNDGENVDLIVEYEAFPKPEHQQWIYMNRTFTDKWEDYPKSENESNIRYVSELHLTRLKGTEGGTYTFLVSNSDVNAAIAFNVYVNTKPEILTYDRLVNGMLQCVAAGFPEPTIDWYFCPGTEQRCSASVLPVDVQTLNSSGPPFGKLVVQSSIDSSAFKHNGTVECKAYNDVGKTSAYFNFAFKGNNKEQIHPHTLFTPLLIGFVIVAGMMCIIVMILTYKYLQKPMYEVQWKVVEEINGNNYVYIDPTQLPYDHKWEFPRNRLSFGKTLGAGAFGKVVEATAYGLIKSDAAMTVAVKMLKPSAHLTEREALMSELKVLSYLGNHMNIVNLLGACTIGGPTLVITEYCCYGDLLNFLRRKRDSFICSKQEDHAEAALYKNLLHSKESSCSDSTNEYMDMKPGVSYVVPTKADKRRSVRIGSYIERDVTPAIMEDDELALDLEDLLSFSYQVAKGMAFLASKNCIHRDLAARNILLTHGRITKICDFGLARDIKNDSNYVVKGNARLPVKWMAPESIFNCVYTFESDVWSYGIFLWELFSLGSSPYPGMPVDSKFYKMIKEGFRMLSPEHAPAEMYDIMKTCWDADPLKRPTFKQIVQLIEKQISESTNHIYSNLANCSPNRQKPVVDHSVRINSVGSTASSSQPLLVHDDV

Chain of Tyrosine-protein kinase Fyn (Homo sapiens) (P06241 2-537 limits assumed): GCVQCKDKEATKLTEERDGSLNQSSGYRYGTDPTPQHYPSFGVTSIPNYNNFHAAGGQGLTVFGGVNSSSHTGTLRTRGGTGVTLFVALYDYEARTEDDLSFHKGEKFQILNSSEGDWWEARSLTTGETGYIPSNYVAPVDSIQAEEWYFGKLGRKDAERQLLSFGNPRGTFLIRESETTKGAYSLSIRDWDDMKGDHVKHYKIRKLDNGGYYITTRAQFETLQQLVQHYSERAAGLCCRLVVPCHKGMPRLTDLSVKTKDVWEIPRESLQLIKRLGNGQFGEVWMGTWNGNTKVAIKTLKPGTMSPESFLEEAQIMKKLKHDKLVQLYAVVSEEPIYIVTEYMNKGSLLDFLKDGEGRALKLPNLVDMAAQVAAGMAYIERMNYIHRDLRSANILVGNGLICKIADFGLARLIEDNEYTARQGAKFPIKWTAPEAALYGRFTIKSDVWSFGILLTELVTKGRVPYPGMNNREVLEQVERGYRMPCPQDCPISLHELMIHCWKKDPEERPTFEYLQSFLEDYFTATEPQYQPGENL
Chain of Tyrosine-protein kinase HCK (Homo sapiens) (P08631 2-526 limits assumed): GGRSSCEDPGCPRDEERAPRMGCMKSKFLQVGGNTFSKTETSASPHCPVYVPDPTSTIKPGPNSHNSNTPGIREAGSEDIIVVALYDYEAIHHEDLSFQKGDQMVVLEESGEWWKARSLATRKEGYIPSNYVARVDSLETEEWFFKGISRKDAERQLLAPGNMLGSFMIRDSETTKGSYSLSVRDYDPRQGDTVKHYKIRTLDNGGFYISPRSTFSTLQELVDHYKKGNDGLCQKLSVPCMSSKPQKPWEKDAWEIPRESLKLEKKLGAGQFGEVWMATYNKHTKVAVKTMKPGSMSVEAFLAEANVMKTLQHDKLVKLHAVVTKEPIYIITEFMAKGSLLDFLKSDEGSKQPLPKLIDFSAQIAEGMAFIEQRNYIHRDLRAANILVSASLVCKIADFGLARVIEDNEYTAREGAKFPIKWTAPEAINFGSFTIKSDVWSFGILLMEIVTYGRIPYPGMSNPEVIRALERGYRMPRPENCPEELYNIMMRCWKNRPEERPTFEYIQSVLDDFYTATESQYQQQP

Structure (SMILES)	inhibition [1]	inhibition [2]	inhibition [3]	inhibition [4]	inhibition [5]	inhibition [6]	inhibition [7]	inhibition [8]	inhibition [9]	inhibition [10]	inhibition [11]	inhibition [12]	inhibition [13]	inhibition [14]	inhibition [15]	inhibition [16]	inhibition [17]	inhibition [18]	inhibition [19]	inhibition [20]
CC(C)c1ccc2c(c1)NC(=O)/C2=N/Nc1ccc(S(N)(=O)=O)cc1	7.54%	0.57%	11%	-0.14%	1.33%	4%	1.87%	-1.32%	-1.93%	0.01%	2.46%	-0.53%	0.94%	-1.94%	-0.2%	-0.51%	1.08%	1.26%	4.21%	7.67%
O=C1Nc2ccc(-c3cccnc3)cc2C1=Cc1cc(Br)c(O)c(Br)c1	10.5%	3.63%	11.1%	3.8%	4.14%	3.63%	0.1%	4.28%	2.51%	1.58%	2.67%	2.38%	1.97%	1.07%	3.68%	-1.1%	15.8%	4.5%	10.1%	3.48%
Nc1ccc(C#Cc2cncnc2Nc2ccc(OCc3cccc(F)c3)c(Cl)c2)cc1	1.14%	4.6%	5.04%	1.78%	-0.29%	1.22%	2.12%	2.27%	2.76%	0.59%	1.02%	0.18%	0.58%	0.74%	0.43%	-2.62%	-0.39%	1.13%	5.84%	5.48%
[O-][S+]1CCN(Cc2ccc(-c3ccc4ncnc(Nc5ccc(OCc6ccccc6)c(Cl)c5)c4c3)o2)CC1	4.61%	2.6%	3.96%	14.4%	10.7%	2%	3.55%	-1.65%	0.75%	0.08%	1.13%	1.27%	2.62%	0.66%	-0.25%	-1.01%	-0.24%	0.96%	4%	1.98%
Nc1nccc(-c2c(-c3ccc(F)cc3)ncn2CCCN2CCOCC2)n1	4.47%	5.16%	6.92%	9.8%	8.95%	0.02%	3.74%	2.13%	5.23%	1.35%	2.18%	2.73%	17.8%	1.23%	0.43%	-0.85%	-0.57%	4.12%	11.2%	3.2%
CN(C)C(=O)O[C@@H]1CN[C@@H](C#Cc2cc3ncnc(Nc4ccc(OCc5cccc(F)c5)c(Cl)c4)c3s2)C1	3.53%	1.53%	4.13%	-0.74%	0%	0.78%	1.75%	-1.28%	0.29%	0.62%	0.1%	1.28%	0.05%	0.23%	-0.45%	0.14%	2.09%	0.75%	3.31%	-1.17%
C[C@@H](Oc1cc(-n2cnc3ccc(OC[C@@H](O)CO)cc32)sc1C(N)=O)c1ccccc1Cl	5.15%	-0.15%	6.39%	-1.52%	-0.34%	0.87%	0.26%	-2.17%	-2.11%	0.28%	0.81%	-2.88%	0.21%	-0.63%	0.06%	-0.17%	19.7%	1.39%	22.2%	-0.46%
COc1cc(Nc2nccc(-c3cnn4ncccc34)n2)cc(OC)c1	40.3%	5.71%	32.8%	13.8%	65.4%	12.3%	70%	3.56%	22.1%	0.74%	11.8%	4.49%	22.9%	1.89%	36.4%	7.71%	60.5%	14.8%	63.8%	96.2%
Cc1cc(O)cc(C)c1/C=C/c1cncc(C(=O)N(C)C)c1	4.2%	4.54%	10.8%	2.54%	5.15%	2.68%	0.32%	2.71%	1%	1.43%	1.94%	4.52%	5.42%	1.7%	3.22%	-0.76%	1.31%	7.06%	12.3%	4.12%
CN(c1ccc(NC(=O)Nc2ccc(OC(F)(F)F)cc2)cc1)c1ccnc(Nc2cccc(S(N)(=O)=O)c2)n1	53.5%	25.2%	77.3%	-1.04%	0.46%	1.9%	2.39%	0.67%	3.26%	10.6%	67.3%	2.28%	12.8%	0.3%	1.31%	-2.38%	-1.69%	78.8%	99.6%	37.5%
O=C(Nc1ccc(Oc2ccc3[nH]c(NC(=O)c4ccco4)nc3c2)cc1)Nc1cc(C(F)(F)F)ccc1F	19.9%	7.54%	47.3%	-8.65%	-5.27%	1.23%	1.66%	0.43%	0.25%	-2.86%	0.22%	-1.24%	0.27%	1.11%	7.23%	-3.43%	-2.59%			30.5%
CCn1c(-c2nonc2N)nc2c(C#CC(C)(C)O)nc(OCCNC)cc21	4.65%	5.42%	8.69%	5.39%	3.53%	6.39%	5.58%	0.83%	1.9%	0.63%	0.12%	1.27%	2.83%	2.5%	3.3%	-2.54%	-0.89%	16.2%	64.8%	4.99%
CN(C)c1cc2c(Nc3ccc4c(cnn4Cc4ccccc4)c3)ncnc2cn1	15.3%	7.12%	19.9%	0.45%	2.94%	5.08%	6.13%	1.7%	0.35%	1.37%	0.99%	3.23%	-0.82%	0.91%	2.18%	-0.53%	0.54%	4.41%	18.2%	3.49%
